From PubChem BioAssay (NCATS)
Inconclusive results are not listed. Activity calls are given as the source filed them. Calls follow the shape of the dose curve; as a rule, active = well fitted inhibition curve with a large enough effect; inconclusive = small, poorly fitted or top-dose-only effect; inactive = flat fitted curve, though single readings scatter.

These molecules were tested on CP262 (assay: qHTS profiling for inhibitors of Plasmodium falciparum proliferation (AID 504749;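 also: 0% = DMSO vehicle and full inhibition = artemisinin control; nearly all actives have a fitted effect of over 60% in size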)). Conditions: P. falciparum in erythrocytes, SYBR Green DNA, 72 h; series mostly up to 28.7 µM; activity, negative = inhibition: at the top concentration.
In short: (§1)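 Each compound contacts P. falciparum-infected red blood cells for 72 h at 37 C; lysis buffer (Tris, EDTA, saponin, Triton X, SYBR Green I) is added and fluorescence measured next morning; values normalized to controls.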

Row | SMILES | activity, negative = inhibition
1 | COc1cc(S(C)=O)ccc1-c1nc2ncccc2[nH]1 (stereo not given) | 0% (inactive)
2 | CCOc1ccc(S(=O)(=O)O)c2cccnc12 | 2.85% (inactive)
3 | NC(=S)NS(=O)(=O)c1ccc(N)cc1 | 13.9% (inactive)
4 | C[C@]12CC[C@@H]3c4ccc(OC(=O)c5ccccc5)cc4CC[C@H]3[C@@H]1CC[C@@H]2O | 10.6% (inactive)
5 | CC(CCc1ccc(O)cc1)NCC(O)c1ccc(O)cc1 (stereo not given) | 5.09% (inactive)
6 | FC(F)(F)C(F)(F)C(F)(F)C(F)(F)C(F)(F)C(F)(F)F | 0.524% (inactive)
7 | CN(C)CCOc1ccc(/C(=C(/CCCl)c2ccccc2)c2ccccc2)cc1 | 2.08% (inactive)
8 | CNC(=O)OCc1cccc(COC(=O)NC)n1 | 24.4% (inactive)
9 | NCC[C@H](O)C(=O)N[C@@H]1C[C@H](N)[C@@H](O[C@H]2O[C@H](CN)[C@@H](O)[C@H](O)[C@H]2O)[C@H](O)[C@H]1O[C@H]1O[C@H](CO)[C@@H](O)[C@H](N)[C@H]1O | 5.25% (inactive)
10 | NC(N)=O | 11% (inactive)
11 | CC1CCCCN1CCCOC(=O)c1ccccc1 (stereo not given) | -13.9% (inactive)
12 | COC(=O)CCC[N+](C)(C)C | -1.19% (inactive)
13 | COC(=O)CC[C@H](N)C(=O)O | 0% (inactive)
14 | O=C(OCc1ccccc1)c1ccc(O)cc1 | 9.74% (inactive)
15 | CC(C)(CO)[C@@H](O)C(=O)NCCC(=O)NCCSSCCNC(=O)CCNC(=O)[C@H](O)C(C)(C)CO | 14.5% (inactive)
16 | COC(=O)c1ccccc1O | 0% (inactive)
17 | OC[C@H]1O[C@@](CO)(O[C@H]2O[C@H](CO)[C@@H](O)[C@H](O)[C@H]2O)[C@@H](O)[C@@H]1O | 0% (inactive)
18 | Nc1nccs1 | 14.3% (inactive)
19 | c1ccc2ccccc2c1 | 3.14% (inactive)
20 | O=S(=O)(O)CCCS(=O)(=O)O | 18.8% (inactive)

Row | SMILES | activity, negative = inhibition
21 | O=C1c2ccccc2C(=O)c2c1ccc(O)c2O | 2.48% (inactive)
22 | O=C(NNCNNC(=O)c1ccncc1)c1ccncc1 | 8.9% (inactive)
23 | [O]=[Bi][O]C(=O)[O][Bi]=[O] | -7.02% (inactive)
24 | C=CCN1CCCC1CNC(=O)c1cc(S(N)(=O)=O)cc(OC)c1OC (stereo not given) | 9.59% (inactive)
25 | CC(C)[C@H](N)C(=O)OCC(CO)OCn1cnc2c(=O)[nH]c(N)nc21 (stereo not given in full) | -0.875% (inactive)
26 | CCCCCCCCCCCCCCCCCC(=O)OC[C@@H](O)[C@H]1OC[C@H](O)[C@H]1O | 0.649% (inactive)
27 | CC(=O)[C@H]1CC[C@H]2[C@@H]3C=CC4=CC(=O)CC[C@@]4(C)[C@H]3CC[C@]12C | -0.817% [at 12.8 µM] (inactive)
28 | CCCC(=O)O | 11.1% (inactive)
29 | CC1(C)S[C@@H]2[C@H](NC(=O)C3(N)CCCCC3)C(=O)N2[C@H]1C(=O)O | 4.69% (inactive)
30 | CCCCCCCCCCCC(=O)OCC(O)CO (stereo not given) | 1.62% (inactive)
31 | CCOc1ccc(NC(=S)Nc2ccc(OCC)cc2)cc1 | -2.04% (inactive)
32 | C[C@H](CCC(=O)O)[C@H]1CC[C@H]2[C@@H]3CC[C@@H]4C[C@H](O)CC[C@]4(C)[C@H]3C[C@H](O)[C@]12C | -1.02% (inactive)
33 | CC(C)(COP(=O)(O)OP(=O)(O)OC[C@H]1O[C@@H](n2cnc3c(N)ncnc32)[C@H](O)[C@@H]1OP(=O)(O)O)C(O)C(=O)NCCC(=O)NCCS (stereo not given in full) | -0.924% (inactive)
34 | O=C(CCCCCCCCCCCCC1CCCC1)Nc1ccc(S(=O)(=O)c2ccc(NC(=O)CCCCCCCCCCCCC3CCCC3)cc2)cc1 | 12.4% (inactive)
35 | Nc1nc(=O)n([C@@H]2CS[C@H](CO)O2)cc1F | -3.97% (inactive)
36 | O=C(O)CCC/C=C\C[C@@H]1[C@@H](/C=C/[C@@H](O)COc2cccc(C(F)(F)F)c2)[C@H](O)C[C@@H]1O | 10.9% (inactive)
37 | Cc1c(Cl)cccc1Nc1ncccc1C(=O)O | 0.633% (inactive)
38 | CC(C)=CCC/C(C)=C/CC/C(C)=C/CC/C=C(\C)CC/C=C(\C)CCC=C(C)C | 7.82% (inactive)
39 | CC(=O)Nc1ccc(OC(C)=O)cc1 | 0% (inactive)
40 | CC(=O)N[C@@H]1C(O[C@H]2O[C@H](C(=O)O)C(O)[C@H](O)[C@H]2O)[C@H](O)[C@@H](CO)O[C@H]1O[C@@H]1C(C(=O)O)O[C@@H](O[C@H]2[C@H](O)[C@@H](CO)OC(O)[C@@H]2NC(C)=O)[C@H](O)[C@H]1O (stereo not given in full) | 1.69% (inactive)

These molecules were tested on CP265 in the same assay as above. Conditions: P. falciparum in erythrocytes, SYBR Green DNA, 72 h; series mostly up to 28.7 µM; activity, negative = inhibition: at the top concentration.
In short: as §1

Row | SMILES | activity, negative = inhibition
41 | COc1cc(S(C)=O)ccc1-c1nc2ncccc2[nH]1 (stereo not given) | -5.19% (inactive)
42 | CCOc1ccc(S(=O)(=O)O)c2cccnc12 | -2.09% (inactive)
43 | NC(=S)NS(=O)(=O)c1ccc(N)cc1 | 7.57% (inactive)
44 | C[C@]12CC[C@@H]3c4ccc(OC(=O)c5ccccc5)cc4CC[C@H]3[C@@H]1CC[C@@H]2O | -1.04% (inactive)
45 | CC(CCc1ccc(O)cc1)NCC(O)c1ccc(O)cc1 (stereo not given) | 1.48% (inactive)
46 | FC(F)(F)C(F)(F)C(F)(F)C(F)(F)C(F)(F)C(F)(F)F | 3.8% (inactive)
47 | CN(C)CCOc1ccc(/C(=C(/CCCl)c2ccccc2)c2ccccc2)cc1 | -22.4% (inactive)
48 | CNC(=O)OCc1cccc(COC(=O)NC)n1 | 4.05% (inactive)
49 | NCC[C@H](O)C(=O)N[C@@H]1C[C@H](N)[C@@H](O[C@H]2O[C@H](CN)[C@@H](O)[C@H](O)[C@H]2O)[C@H](O)[C@H]1O[C@H]1O[C@H](CO)[C@@H](O)[C@H](N)[C@H]1O | 2.68% (inactive)
50 | NC(N)=O | 6.79% (inactive)
51 | CC1CCCCN1CCCOC(=O)c1ccccc1 (stereo not given) | -13.2% (inactive)
52 | COC(=O)CCC[N+](C)(C)C | 9.69% (inactive)
53 | COC(=O)CC[C@H](N)C(=O)O | 6.45% (inactive)
54 | O=C(OCc1ccccc1)c1ccc(O)cc1 | 0.206% (inactive)
55 | CC(C)(CO)[C@@H](O)C(=O)NCCC(=O)NCCSSCCNC(=O)CCNC(=O)[C@H](O)C(C)(C)CO | 3.64% (inactive)
56 | COC(=O)c1ccccc1O | -2.88% (inactive)
57 | OC[C@H]1O[C@@](CO)(O[C@H]2O[C@H](CO)[C@@H](O)[C@H](O)[C@H]2O)[C@@H](O)[C@@H]1O | 1.24% (inactive)
58 | Nc1nccs1 | 7.49% (inactive)
59 | c1ccc2ccccc2c1 | 2.38% (inactive)
60 | O=S(=O)(O)CCCS(=O)(=O)O | 12.3% (inactive)

Row | SMILES | activity, negative = inhibition
61 | O=C1c2ccccc2C(=O)c2c1ccc(O)c2O | 2.35% (inactive)
62 | O=C(NNCNNC(=O)c1ccncc1)c1ccncc1 | 2.28% (inactive)
63 | [O]=[Bi][O]C(=O)[O][Bi]=[O] | -18.9% (inactive)
64 | C=CCN1CCCC1CNC(=O)c1cc(S(N)(=O)=O)cc(OC)c1OC (stereo not given) | 4.22% (inactive)
65 | CC(C)[C@H](N)C(=O)OCC(CO)OCn1cnc2c(=O)[nH]c(N)nc21 (stereo not given in full) | 5.9% (inactive)
66 | CCCCCCCCCCCCCCCCCC(=O)OC[C@@H](O)[C@H]1OC[C@H](O)[C@H]1O | -5% (inactive)
67 | CC(=O)[C@H]1CC[C@H]2[C@@H]3C=CC4=CC(=O)CC[C@@]4(C)[C@H]3CC[C@]12C | 0.818% [at 12.8 µM] (inactive)
68 | CCCC(=O)O | 2.07% (inactive)
69 | CC1(C)S[C@@H]2[C@H](NC(=O)C3(N)CCCCC3)C(=O)N2[C@H]1C(=O)O | 16% (inactive)
70 | CCCCCCCCCCCC(=O)OCC(O)CO (stereo not given) | -4.98% (inactive)
71 | CCOc1ccc(NC(=S)Nc2ccc(OCC)cc2)cc1 | -3.93% (inactive)
72 | C[C@H](CCC(=O)O)[C@H]1CC[C@H]2[C@@H]3CC[C@@H]4C[C@H](O)CC[C@]4(C)[C@H]3C[C@H](O)[C@]12C | 13.7% (inactive)
73 | CC(C)(COP(=O)(O)OP(=O)(O)OC[C@H]1O[C@@H](n2cnc3c(N)ncnc32)[C@H](O)[C@@H]1OP(=O)(O)O)C(O)C(=O)NCCC(=O)NCCS (stereo not given in full) | 5.86% (inactive)
74 | O=C(CCCCCCCCCCCCC1CCCC1)Nc1ccc(S(=O)(=O)c2ccc(NC(=O)CCCCCCCCCCCCC3CCCC3)cc2)cc1 | 4.28% (inactive)
75 | Nc1nc(=O)n([C@@H]2CS[C@H](CO)O2)cc1F | 3.7% (inactive)
76 | O=C(O)CCC/C=C\C[C@@H]1[C@@H](/C=C/[C@@H](O)COc2cccc(C(F)(F)F)c2)[C@H](O)C[C@@H]1O | -8.16% (inactive)
77 | Cc1c(Cl)cccc1Nc1ncccc1C(=O)O | 1.58% (inactive)
78 | CC(C)=CCC/C(C)=C/CC/C(C)=C/CC/C=C(\C)CC/C=C(\C)CCC=C(C)C | -4.94% (inactive)
79 | CC(=O)Nc1ccc(OC(C)=O)cc1 | 5.16% (inactive)
80 | CC(=O)N[C@@H]1C(O[C@H]2O[C@H](C(=O)O)C(O)[C@H](O)[C@H]2O)[C@H](O)[C@@H](CO)O[C@H]1O[C@@H]1C(C(=O)O)O[C@@H](O[C@H]2[C@H](O)[C@@H](CO)OC(O)[C@@H]2NC(C)=O)[C@H](O)[C@H]1O (stereo not given in full) | 2.09% (inactive)
